Source: paper PMC5540273 (PLoS ONE, 2017)

system: CAMK1B; settings: concentration: 1 μM, replicates: in singlicate; n = 1
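Further: KINOMEscan kinase panel screen.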

Structure (SMILES)	%Inh [%]
CN(c1ccc2c(c1)nc(NCc1ccccc1)n2C)c1ccnc(Nc2ccc(CS(C)(=O)=O)cc2)n1.Cl [GW811603]	46
COc1cccc(C2=C(Nc3cccc(O)c3)C(=O)NC2=O)c1 [SB-390771]	29
O=C(Nc1c(F)cccc1F)c1cc(C(=O)c2ccccc2F)c[nH]1 [GSK1326180]	33
CC(C)c1nc(-c2ccc(F)c(NS(=O)(=O)c3c(F)cccc3F)c2)c(-c2ccnc(Nc3ccc(N4CCOCC4)nc3)n2)s1 [GSK1804250]	31
Cl.O=C(Nc1ccc(Oc2ccc3[nH]c(NC(=O)c4ccco4)nc3c2)cc1)Nc1cc(C(F)(F)F)ccc1F [GW683134]	29
c1ccc(Oc2ccc(Nc3ccnc4cc(-c5ccc(CN6CCCCC6)o5)ccc34)cc2)nc1 [GW567143]	0
N#CC1(c2cccc(C(=O)Nc3cccc(Oc4ccc5nc(NC(=O)C6CC6)sc5n4)c3)c2)CC1	0
CNc1nccc(-c2ccc3c(N)n[nH]c3c2)n1 [GSK2206003]	0
COc1cccc(NC(=O)NCCNc2ccnc(Nc3ccc(F)cc3)n2)c1 [GSK1379879]	0
Cc1cccc(Nc2nc(N[C@H]3CCCC[C@H]3N)ncc2C(N)=O)c1.Cl [GSK986310]	91.4
COC(=O)Nc1nc2cc(Oc3ccc(NC(=O)Nc4cccc(SC)c4)cc3)ccc2[nH]1.Cl [GW697999]	0
CN(c1ccc(NC(=O)N2CCN(CCCN3CCOCC3)CC2)cc1)c1ccnc(Nc2ccc(CS(C)(=O)=O)cc2)n1.Cl [GW830899]	0
O=C(Nc1n[nH]c2nc(-c3ccccc3O)ccc12)C1CC1 [SB-711880]	9
CCn1c(-c2nonc2N)nc2c(-c3ccccc3)ncc(OCCCN)c21.O=C(O)C(F)(F)F.O=C(O)C(F)(F)F [GSK260205]	7
Cc1ccc(NC(=O)c2ccnc(N3CCCCC3)c2)cc1-c1ccc(C(=O)NCC2CC2)cc1 [GW775610]	24
O=C(O)C(F)(F)F.O=c1[nH]ccc2nc(N[C@@H]3CCNC3)nc(Nc3ccc4c(c3)S(=O)(=O)CC4)c12 [GSK2181306]	98.7
Cc1ccccc1CC(=O)N1CCc2cc(-c3cn(C)c4ncnc(N)c34)ccc21 [GSK2603346]	0
Cc1ccc(O)cc1Nc1ccnc2cc(-c3ccc(CN4CCCCC4)o3)ccc12 [GW557777]	0
COc1ccc(C2=C(Nc3cccc(O)c3)C(=O)NC2=O)cc1 [SB-390766]	73

Structure (SMILES)	%Inh [%]
Cc1ccc(O)cc1Nc1ccnc2ccc(C(C)(C)C)cc12 [GW856805]	29
O=C(Nc1n[nH]c2nc(-c3ccccc3)ccc12)C1CC1 [SB-708999]	35
NCCC(NC(=O)c1cc(Br)c(-c2ccnc3[nH]ccc23)s1)c1ccccc1.O=C(O)C(F)(F)F.O=C(O)C(F)(F)F (stereo not shown) [GSK1307810]	52
CCOc1nccc(-c2c(-c3ccc(F)cc3)ncn2C2CCNCC2)n1 [SB-249175]	31
CN1CCN(Cc2ccc(NC(=O)Nc3ccc(N(C)c4ccnc(Nc5ccc(CS(C)(=O)=O)cc5)n4)cc3)cc2)CC1.Cl [GW827654]	42
Cn1cc(-c2ccc3c(c2)CCN3C(=O)Cc2cc(F)cc(F)c2F)c2c(N)ncnc21 [GSK2634140]	7
Cl.Cl.NCC(NC(=O)c1cc(-c2cccnc2)c(-c2ccnc3[nH]ccc23)s1)c1ccccc1 (stereo not shown) [GSK1323434]	7
Cc1ccc(NC(=O)c2cccc(N3CCCCC3)c2)cc1-c1ccc(C(=O)NCC2CC2)cc1 [GSK1917008]	27
Cc1nn2c(=O)cc(N3CCO[C@H](C)C3)nc2n1Cc1cccc(Cl)c1Cl [GSK2373693]	42
Cl.N#CCc1ccc(Nc2nccc(Nc3ccc(Oc4ccccc4)cc3)n2)cc1 [GW639905]	31
Cn1cc(-c2cnc(N)c3c(-c4ccc5c(c4)CCN5C(=O)Cc4ccccc4)csc23)cn1 [GSK2593074]	0
CC(=O)Nc1cn2nc(Oc3cccc(NC(=O)c4cccc(C(F)(F)F)c4)c3)ccc2n1	0
O=C(Nc1n[nH]c2cc(-c3cccs3)ccc12)C1CC1 [SB-731284]	0
CN(c1ccc(NC(=O)Nc2cccc(Cl)c2)cc1)c1ccnc(N)n1.Cl [GW830707]	15
CCn1cnc2c(NCc3ccccc3)ncnc21 [SKF-96418]	0
CC(C)(C)c1ccc(C(=O)Nc2cn3cc(-n4ccnc4)ccc3n2)cc1	0
COc1cc(Nc2nccc(N3CCC(NS(=O)(=O)c4ccc(NC(C)=O)cc4)CC3)n2)cc(OC)c1OC [GSK1379825]	35
CCNC(=O)/C=C/c1n[nH]c2cc(Sc3ccccc3C(=O)NC)ccc12	9
